Bioassay records as filed in PubChem BioAssay.
Compounds with a hit are over-represented: about 3.9% of the library has one in this group of screens.
KKLEB cytotox – cytotoxicity in KKLEB CF airway cells, primary screen, cytotoxicity control for CF NF-kB inhibitor project, cell-based, uHTS, fluorescence assay plates; KKLEB CF airway cells viability, ATPlite luminescence, overnight; active compounds read low; cells stimulated with P. aeruginosa culture filtrate; activity change (cytotoxicity), % at 5 µM; 0.36% of 360,000 active; AID 602141, 2011;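 active = corrected activity change at or below -50% at 5 µM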
Peg3 promoter – Peg3 promoter-driven luciferase inhibitors, primary screen, cell-based, HeLa, luciferase luminescence; HeLa PEG-Prom luciferase reporter, overnight; inhibition, % at 20 µM; 1.7% of 360,000 active; AID 588405, 2011;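 active = inhibition of at least 50% at 20 µM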
TWEAK Fn14 block – inhibitors of TWEAK-Fn14 signaling, primary screen, luciferase reporter cells, uHTS | 2% of 360,000 active | TWEAK-stimulated Fn14 reporter cells, luciferase luminescence, 8 h | inhibition, % at 10 µM; in the data active = inhibition above about 50%
TROY signal inh – inhibitors of TROY-driven NF-kB signaling, primary screen, Q293 LMP1-TROYcd cells, NF-kB luciferase, uHTS | Q293 LMP1-TROYcd NF-kB luciferase reporter, 4 h | inhibition, % at 10 µM | 0.98% of 360,000 active;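 active = compounds whose plate-normalised and pattern-corrected inhibition of the luciferase reporter signal at the single screening dose is 50% or more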
HIF-2a inh – HIF-2a reporter inhibitors, primary screen, luminescence, 786-0 RCC cells | AID 624352, 2012 | inhibition, % at 18.8 µM | 0.72% of 360,000 active | 786-0 RCC cells HIF-2a reporter, luciferase luminescence, overnight;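 active = inhibition of the luminescence signal of 40% or more relative to plate controls, in a single-dose primary screen at 18.75 µM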
CF NFkB block – inhibitors of PAF-induced NF-kB signaling, primary screen, cell-based, GFP fluorescence, uHTS | KKLEB NF-kB-GFP reporter, GFP fluorescence overnight | AID 588850, 2011 | 0.86% of 360,000 active | inhibition, % at 5 µM;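 active = at least 50% inhibition at 5 µM, scaled per plate between neutral and stimulator controls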;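 also: PAF is a Pseudomonas aeruginosa culture filtrate used as stimulus; plate controls were PAF-stimulated DMSO wells for no effect and unstimulated DMSO wells for full effect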
Numbers without * were called inactive; · = no result given.

SMILES | KKLEB cytotox | Peg3 promoter | TWEAK Fn14 block | TROY signal inh | HIF-2a inh | CF NFkB block
O=C(CSc1nc2ccccc2o1)Nc1nc(-c2ccccc2)cs1 | 4 | -102 | 84* | 80* | -36 | -7
Cc1ccc(C(=O)O)cc1S(=O)(=O)N1CCCC1 | -2 | 9 | 1 | -7 | 14 | 0
COc1cccc(N=Nc2ccc(O)c3ncccc23)c1 | -81* | -91 | 52* | -28 | -123 | 100*
O=C(CCN1C(=O)/C(=C/c2ccccc2Cl)SC1=S)Nc1ccccc1C(=O)O | 2 | 5 | 10 | 46 | 5 | 12
COCCNC(=O)C1CCCN(C(=O)c2ccc(SC(F)(F)F)cc2)CC1 (centres undefined) | -11 | -4 | -6 | -12 | 14 | 3
Cc1ccc2c(c1)c1c(n2CC(O)CNC2CCCC2)CCCC1 (centres undefined) | -7 | 61* | -22 | -8 | -2 | 12
COc1ccc(-c2cc(C(F)(F)F)n3nc(C(=O)Nc4cc(C)on4)cc3n2)cc1OC | -14 | 21 | 14 | 11 | 12 | 16
CCOC(=O)NC(Nc1sc2c(c1C(N)=O)CCCC2)(C(=O)OCC)C(F)(F)F (centres undefined) | -3 | 13 | -16 | 10 | -7 | 19
Cc1cc(N/N=C/c2ccc(O)c(C)c2O)nc(-c2ccccc2O)n1 | -102* | 69* | 66* | 40 | -51 | 104*
CC(C)(C)OC(=O)NCCCCCNC(=O)c1[nH]cnc1C(=O)Nc1ccc(Cl)cc1 | -45 | 29 | 62* | 57* | 0 | 26
CN(C)C(=O)c1ccc(-n2cnc3ccccc3c2=O)cc1 | 13 | -26 | -8 | -31 | -47 | -12
Cc1ccc2c(c1)c1nnc(SCC(=O)Nc3cccc(Cl)c3C)nc1n2CC(=O)O | 1 | 20 | -4 | 0 | 9 | 6
CCOc1ccccc1/C=N/NC(=O)c1nnn(-c2nonc2N)c1CN1CCC(C)CC1 | 11 | 44 | -34 | -48 | -7 | -14
COc1cc(/C=C/c2ccc3cccc(O)c3n2)cc(OC)c1OC | -4 | 95* | -46 | -46 | -60 | 8
O=C(Nc1ccccc1)C1=C[C@H](C2CCCCC2)C[C@H](OCc2ccc(CO)cc2)O1 | -18 | -18 | 39 | 66* | -86 | 2
CC(C)(C)c1ccc(OCC(=O)NNC(=S)NC(=O)c2ccco2)c(Br)c1 | -78* | 27 | -42 | 2 | 5 | 58*
COc1ccc(CCn2c(=N)c(C(=O)N3CCN(C)CC3)cc3c(=O)n4ccccc4nc32)cc1 | -1 | -42 | -30 | 3 | -8 | -22
CCOc1ccc(-c2cc(C(=O)NCc3ccc(C(F)(F)F)cc3)[nH]n2)c(C)c1 | -4 | 9 | -51 | 10 | -19 | -38
CC1(C)CC(NC(=O)COc2ccccc2Cl)CC(C)(C)N1 | -2 | -156 | 78* | 75* | -46 | -25
O=c1c(Br)ccc(Br)cc1Br | -94* | 95* | 104* | -34 | 89* | 91*
CC(=O)Nc1cc2ccccc2oc1=O | -2 | 1 | -18 | 2 | -7 | 8
COc1ccc(N2CC(O)=C(c3nc4ccccc4s3)C2=N)c(OC)c1 | 8 | -15 | -20 | 7 | -31 | 3
COc1ccccc1C(=O)Nc1ccc(S(=O)(=O)N(C)c2ccccc2)cc1 | 2 | -14 | 1 | -9 | -74 | 19
